PubChem BioAssay (NCATS)
A number with no mark means an inactive call. How the calls were made is not given here.

Each molecule was assayed on HIV-1 nucleocapsid protein NCp7 (binding to TG oligonucleotide) (assay: HIV Nucleocapsid (AID 346;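 further: potency is for inhibitors that block NC binding and lower polarization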)). Settings: HIV-1 NC / fluorescein-TGTGTGTG probe, fluorescence polarization.
How it was run: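 HIV-1 NC (100 nM) binding to fluorescein-labelled ssDNA TG4xF (10 nM) in Hepes pH 7.5, 250mM NaCl, 1uM ZnCl2, TCEP and 2-mercaptoethanol; compounds pin-transferred, 1 hr room temperature, fluorescence polarization read on CCD imager.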
Potency means the concentration at half of the fitted maximal effect.

Compound	Potency [µM]
Cc1cccc(CNc2ncnc3ccc(-c4ccoc4)cc23)c1	> 20
COc1cccc(-c2ccc3ncnc(N(C)C)c3c2)c1	> 20
COc1ccc(C(=O)N2CCC[C@@]3(CCN(c4cccc(-c5ccccc5)c4)C3)C2)cc1	> 20
COc1ccc2[nH]cc(CCNc3cc(-c4ccccc4C)ncn3)c2c1	> 20
CCNc1ncc2nc(-c3cccs3)c(=O)n(Cc3cccs3)c2n1	> 20
CN(C)Cc1ccccc1-c1nccc(N(C)C)n1	> 20
COc1ccc(C(=O)N2CCC[C@@]3(CCN(c4ccncc4)C3)C2)cc1	> 20
CN1CCN(c2ncncc2-c2ccc(N(C)C)cc2)CC1	> 20
Cn1cccc1C(=O)N1CCC2(CCCN(c3ccccc3)C2)CC1	> 20
COc1cccc(Cn2c(=O)c(-c3ccc(F)cc3)nc3cnc(N4CCNCC4)nc32)c1	> 20
COc1cccc(Nc2ncc3nc(-c4cc(F)cc(F)c4)c(=O)n(C[C@H]4CCCO4)c3n2)c1	> 20
Cn1c(=O)c(-c2ccc(F)cc2)nc2cnc(N3CCOCC3)nc21	> 20
Cc1cnc(CNc2ccnc(-c3ccoc3)n2)cn1	> 20
COCCn1c(=O)c(CCc2ccccc2)nc2cnc(N3CCNCC3)nc21	> 20
COc1ccc(C(=O)N2CCC3(CC2)CN(c2ccccn2)C3)cc1	> 20
O=c1c(-c2ccc(F)c(F)c2)nc2cncnc2n1Cc1ccccc1	> 20
CC(C)CN1CC[C@@]2(CCCN(C(=O)c3cnccn3)C2)C1	> 4
O=c1c(-c2cccs2)nc2cncnc2n1-c1ccccc1	18.2
Cc1cccc(CNc2ncnc3ccc(-c4ccccc4C#N)cc23)c1	> 20
COc1ccc(-n2c(=O)c(-c3cccs3)nc3cnc(N4CCOCC4)nc32)cc1	> 4

Compound	Potency [µM]
O=c1c(CCc2ccccc2)nc2cncnc2n1-c1ccccc1	> 20
c1csc(CNc2ncnc3ccc(-c4ccoc4)cc23)c1	> 20
COc1ccc(C(=O)N2CCC[C@@]3(CCN(C(=O)NC(C)C)C3)C2)cc1	> 20
FC(F)(F)c1ccccc1-c1nc(Nc2ccncc2)c2ccccc2n1	> 20
Cc1noc(C)c1C(=O)N1CCC2(CCCN(C(=O)Nc3cccc(C#N)c3)C2)CC1	> 20
CN(C)Cc1ccccc1-c1ccc2ncnc(N3CCOCC3)c2c1	> 20
O=c1c(CCc2ccccc2)nc2cnc(N3CCOCC3)nc2n1C1CC1	> 20
COCCn1c(=O)c(-c2ccc(F)cc2)nc2cnc(Oc3cccc(Cl)c3)nc21	> 20
c1nc(NC2CC2)c2cc(-c3ccoc3)ccc2n1	> 20
COc1ccc(-n2c(=O)c(-c3cc(F)cc(F)c3)nc3cncnc32)cc1	> 20
O=c1c(-c2ccc(F)cc2)nc2cnc(N3CCOCC3)nc2n1-c1ccccc1	> 20
COCCn1c(=O)c(-c2cccs2)nc2cnc(OCc3ccccc3)nc21	> 20
CN(C)Cc1ccccc1-c1cncnc1NCc1cccs1	> 20
O=C(c1cc(C(F)(F)F)cc(C(F)(F)F)c1)N1CCC[C@@]2(CCN(Cc3ccncc3)C2)C1	> 20
CC(=O)NCCNc1ccnc(-c2ccccc2C(F)(F)F)n1	> 20
COCC(=O)N1CCC[C@@]2(CCN(Cc3ccccc3OC)C2)C1	> 20
O=S(=O)(c1ccccc1)N1CCC2(CC1)CN(c1ccncc1)C2	> 20
O=C(Nc1cccc(F)c1)N1CCC2(CCNCC2)CC1	> 20
O=c1c(-c2cccc(Cl)c2)nc2cncnc2n1Cc1ccccc1Cl	> 20
COc1ccc(CNc2ccnc(-c3ccc(C(=O)N(C)C)cc3)n2)c(OC)c1	> 20
